Screening results deposited in PubChem BioAssay by National Center for Advancing Translational Sciences (NCATS).
RORgamma inh = qHTS for inhibitors of ROR gamma transcriptional activity | AID 2551, 2010 | Drosophila S2 Gal4-RORgamma UAS-luciferase reporter, 20 h | Potency, µM (series often up to 53.6 µM), actives largely listed as inhibitors | 310,000 compounds, 5.4% hits | Nuclear receptor ROR-gamma (Mus musculus), P51450; further: nearly all actives have a fitted effect of over 60% in size
Target sequence (P51450 whole entry, looked up, the tested form may be a part): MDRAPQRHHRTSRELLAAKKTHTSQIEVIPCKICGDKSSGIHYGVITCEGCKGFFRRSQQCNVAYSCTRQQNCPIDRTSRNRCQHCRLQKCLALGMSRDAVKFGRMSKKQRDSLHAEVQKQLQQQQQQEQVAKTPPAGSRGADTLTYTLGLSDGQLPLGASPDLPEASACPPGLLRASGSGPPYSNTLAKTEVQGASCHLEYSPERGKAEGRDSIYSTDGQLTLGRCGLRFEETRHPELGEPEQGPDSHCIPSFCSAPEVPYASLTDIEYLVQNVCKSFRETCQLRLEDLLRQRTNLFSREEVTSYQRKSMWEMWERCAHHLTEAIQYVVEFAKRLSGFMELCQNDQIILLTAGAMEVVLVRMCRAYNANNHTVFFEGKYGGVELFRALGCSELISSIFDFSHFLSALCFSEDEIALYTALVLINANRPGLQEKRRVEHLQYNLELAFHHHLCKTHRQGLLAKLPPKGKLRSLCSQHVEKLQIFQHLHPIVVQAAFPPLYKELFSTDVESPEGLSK
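Compounds are pin-transferred onto Drosophila Schneider cells expressing a copper-inducible Gal4–ROR gamma transactivation domain fusion. After 1 hr, copper sulfate is added to 700 uM final; luciferase is read 20 hr later.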
Luc counter = Counterscreen for Luciferase (Kinase-Glo TM) Inhibition; Luciferin 4-monooxygenase (Photuris pensylvanica), Q27757; Potency, µM (highest dose often 38.3 µM), actives largely listed as inhibitors; Kinase-Glo luciferase, ATP luminescence, 8 min; AID 1379, 2008; 200,000 compounds, 0.28% hits; further: nearly all actives have a fitted effect of over 60% in size
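Light output from Kinase-Glo luciferase with luciferin and 10 uM ATP in 50 mM imidazole pH 7.2, KCl, MgCl2, Tween 20, BSA; compound pin-delivered, 8-min ambient incubation, then luminescence read.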
VP16 counter = VP16 counterscreen qHTS for inhibitors of ROR gamma transcriptional activity. 310,000 compounds, 3.5% hits. Drosophila S2 Gal4-VP16 UAS-luciferase, luminescence, 20 h. Potency, µM (doses to about 53.6 µM), usual class: inhibitors;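 further: Gal4-VP16 expression switched on by copper sulfate through the metallothionein promoter; nearly all actives have a fitted effect of over 50% in size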
Hits are given with their value; [ ] = another dose, or the depositor's remark. Rows were chosen to be rich in hits. Some 6.2% of all compounds tested hit in one or more screens of this group. The call rests on the fitted dose curve; in most records, active means well fitted curve in the direction sought with a large enough effect; inconclusive means small, poorly fitted or top-dose-only effect, or another doubt; inactive means no such curve, though single readings can be large; an effect the other way counts as inactive or inconclusive.

O=C(NCCCNC(=O)c1ccccc1Br)c1ccccc1Br was read as RORgamma inh inactive and VP16 counter inactive.
`CC(C)[C@H](NC(=O)OC(C)(C)C)c1nnc(S(=O)(=O)Cc2c(F)cccc2Cl)o1` gave RORgamma inh 4.47µM, Luc counter inactive and VP16 counter 5.01µM.
`CCCCc1cc(=O)oc2cc(OCC(=O)NCC3CCC(C(=O)O)CC3)ccc12` (stereo not drawn) gave RORgamma inh inactive and VP16 counter inactive.
`C=CCN(CC=C)C(=S)Nc1ccc2nsnc2c1` gave RORgamma inh 3.55µM, Luc counter inactive and VP16 counter 6.31µM.
Screening CC(Sc1ccccc1)C(=O)NN=C1CCCCCC1 (stereo not drawn) returned RORgamma inh inactive, Luc counter inactive and VP16 counter inactive.
For Cc1cc(Cl)ccc1N=c1ssnc1Cl the results were RORgamma inh 11.2µM, Luc counter inactive and VP16 counter inconclusive.
`CC1CCN(S(=O)(=O)c2ccc(NC(=O)c3ccncc3)cc2)CC1` gave RORgamma inh inactive and VP16 counter inconclusive.
`CC(C)(C)CC(=O)NCCCCCCNC(=O)CC(C)(C)C` gave RORgamma inh inactive, Luc counter inactive and VP16 counter inactive.
For O=C(CSc1ccccc1)Nc1ccccc1N1CCOCC1 the results were RORgamma inh inactive, Luc counter inactive and VP16 counter inactive.
Screening CO[C@@H]1[C@@H](OC2OC(C)C(OC3CC(C)(O)C(OC(=O)CC(C)C)C(C)O3)C(N(C)C)C2O)[C@@H](CC=O)C[C@@H](C)C(=O)/C=C\C2O[C@H]2C[C@@H](C)OC(=O)C[C@H]1OC(C)=O (stereo partly drawn) returned RORgamma inh inactive and VP16 counter inactive.
COc1ccc(-c2csc3nc(C)nc(N4CCN(C(C)=O)CC4)c23)cc1OC was read as RORgamma inh inactive, Luc counter inactive and VP16 counter inactive.
Screening COCCNC(=O)NC(=O)COC(=O)c1ccc2[nH]c3c(c2c1)CCCC3 returned RORgamma inh inactive, Luc counter inactive and VP16 counter inactive.
For CCc1ccc(CN2CCC(CO)(CC3CCCCO3)CC2)o1 (stereo not drawn) the results were RORgamma inh inactive, Luc counter inactive and VP16 counter inactive.
COc1ccc(Cn2c(=S)[nH]c3ccccc32)cc1 was read as RORgamma inh 10µM, Luc counter inactive and VP16 counter inconclusive.
Screening O=C(NN1CCOCC1)c1cc(Cl)ccc1Cl returned RORgamma inh inactive and VP16 counter inactive.
`Fc1ccc(/C=N/Nc2nnnn2-c2ccccc2)cc1` gave RORgamma inh 11µM, Luc counter inactive and VP16 counter inconclusive.
Screening CCCCCCCC1=Cc2ccc(F)cc2C(C(C(C)=O)C(=O)OC)N1C(=O)OC (stereo not drawn) returned RORgamma inh inactive, Luc counter inactive and VP16 counter inactive.
For COC(=O)C/C=C/[C@@H](C)[C@H](O)c1ccccc1Br the results were RORgamma inh inactive, Luc counter inactive and VP16 counter inactive.
COCC1CCN(C(=O)C2CCC(=O)N(CCc3cccc(F)c3)C2)CC1 (stereo not drawn) was read as RORgamma inh inactive and VP16 counter inactive.
`CC(NC(=S)Nc1ccccc1Cl)C(c1ccccc1)N1CCOCC1` (stereo not drawn) gave RORgamma inh 3.98µM, Luc counter inactive and VP16 counter inconclusive.
`CCCC1=NN(C(=O)CCc2ccccc2O)C(O)(C(F)(F)F)C1` (stereo not drawn) gave RORgamma inh inconclusive, Luc counter inactive and VP16 counter inconclusive.
`COc1ccc(-c2c(NC(=O)c3ccco3)n(C)c3ccccc3c2=O)cc1` gave RORgamma inh inactive, Luc counter inactive and VP16 counter inactive.
CCC(=O)NNC(=O)CSc1nnc(-c2ccccc2)c(-c2ccccc2)n1 was read as RORgamma inh inactive and VP16 counter inactive.
`Cn1c(-c2c(N)n(-c3ccccc3)c3nc4ccccc4nc23)nc2ccccc21` gave RORgamma inh 1.1µM, Luc counter inactive and VP16 counter 3.5µM.
COc1cc(OC)c(NC(=S)Nc2cc(Cl)cc(Cl)c2)cc1Cl was read as RORgamma inh 13µM, Luc counter inactive and VP16 counter inconclusive.
For COc1ccc(Cl)cc1NC(=O)NCc1ccc2c(c1)OCO2 the results were RORgamma inh inactive and VP16 counter inactive.
Screening O=C(Cc1cccs1)NCc1ccco1 returned RORgamma inh inactive, Luc counter inactive and VP16 counter inactive.
For Cc1ccc(CN(Cc2ccccc2)C(=S)Nc2ccccc2C)o1 the results were RORgamma inh 7.1µM, Luc counter inactive and VP16 counter inconclusive.
